Experimental findings from PubChem BioAssay (Tox21) are described below.

Inconclusive results are not listed. Active and inactive are the calls of the source. Calls come from the whole dose curve.
% is set by controls: 0 for no effect and ±100 for the full control effect.

The experiment is described as follows: qHTS assay to identify small molecule agonists of the endoplasmic reticulum stress response signaling pathway - cell viability counter screen (AID 1159517). Note: nearly all actives have a fitted effect of over 50% in size. As to conditions: ESRE-bla HeLa viability, CellTiter-Glo luminescence, 5 h; series mostly up to 61 µM; activity change, negative = cytotoxicity: at the top concentration. From the text: U.S. Tox21 Program National Center for Advancing Translational Sciences [NCATS] NIH Chemical Genomics Center [NCGC] U.S. Environmental Protection Agency [EPA] National Institutes of Environmental Health Sciences [NIEHS] National Toxicology Program [NTP] U.S. Food and Drug Administration [FDA] Tox21 Assay Overview: Endoplasmic Reticulum (ER) plays an important role in cellular signaling, protein folding/maturation, stress response, lipid biosynthesis, calcium storage and release etc. Under stress conditions, proteins in ER misfold or unfold, and leading to the expression of ER stress responsive genes. ER stress has been associated with a variety of pathophysiological conditions such as cancer, inflammation, neurodegenerative diseases, diabetes, ischemic heart disease etc. To identify the compounds that induce ER stress response, an ER stress reporter cell line, CellSensor ESRE-bla HeLa (Life Technologies, Carlsbad, CA) containing a beta-lactamase reporter gene under control of the Endoplasmic reticulum Stress Response Element (ESRE) was used to screen Tox21 10K compound library. The cytotoxicity of the Tox21 compound library against the ESRE-bla HeLa cell line was tested in parallel by measuring cell viability using the CellTiter-Glo assay in the same wells.
Tox21 Assay Protocol Summary: ESRE-bla HeLa cells were dispensed at 1,500 cells/6 uL of assay medium per well into black wall/clear-bottom 1536-well plates using a Multidrop Combi (ThermoFisher Scientific, Waltham, MA) dispenser. After the assay plates were incubated at 37 C and 5% CO2 for an overnight, 23 nL of compounds dissolved in DMSO, positive controls or DMSO only was transferred to the assay plate by a Pintool station (Kalypsys, San Diego, CA). The assay plates were incubated at 37 C and 5% CO2 for 5 hr. One uL of LiveBLAzer B/G FRET substrate (Life Technologies) was added using a FRD (Flying Reagent Dispenser, Aurora Discovery, San Diego, CA) and the plates were incubated at room temperature for 2 hr. Fluorescence intensity (405 nm excitation, 460 nm and 530 nm emissions) was measured using an Envision plate reader (PerkinElmer, Shelton, CT). For cytotoxicity, 4 ul/well of CellTiter-Glo reagent was added into the assay plates using an FRD. After 30 min incubation at room temperature, the luminescence intensity was measured using a ViewLux plate reader (PerkinElmer).
(Quantitative high-throughput screening tests each substance at several concentrations.)
Take `C=CC(C)=CCC=C(C)C`: the “activity change, negative = cytotoxicity” value was -6.13% (inactive).

Take `CCOc1cc(N)c(Cl)cc1C(=O)NCC1CN(Cc2ccc(F)cc2)CCO1` (stereo not given): the “activity change, negative = cytotoxicity” value was 3.6% (inactive).

As for `CC(=O)OCC(=O)[C@H]1CC[C@H]2[C@@H]3CCC4=CC(=O)CC[C@]4(C)[C@H]3CC[C@]12C`, the “activity change, negative = cytotoxicity” value is 6.59% (inactive).

Consider `CCC(C(=O)OCCN(CC)CC)c1ccccc1` (stereo not given), for which the “activity change, negative = cytotoxicity” value is 12.4% (inactive).

`O=C(CCCCCCC(=O)Nc1ccccc1)NO`: the “activity change, negative = cytotoxicity” value is -5% (inactive).

For the compound `CNCCCC1c2ccccc2C=Cc2ccccc21`, the “activity change, negative = cytotoxicity” value was -0.87% (inactive).

As to `CCCOCCOCCO`, the “activity change, negative = cytotoxicity” value is -6.34% (inactive).

For the compound `COC(=O)Nc1nc2ccc(C(=O)c3cccs3)cc2[nH]1`, the “activity change, negative = cytotoxicity” value was 10.2% (inactive).

For the compound `Fc1c(F)c(F)c(Br)c(F)c1F`, the “activity change, negative = cytotoxicity” value was 23.2% (inactive).

Regarding `CC#N`, the “activity change, negative = cytotoxicity” value is 5.35% [at 78.8 µM] (inactive).

As to `COc1cc2c(N3CCN(C(=O)Nc4ccc(OC(C)C)cc4)CC3)ncnc2cc1OCCCN1CCCCC1`, the “activity change, negative = cytotoxicity” value is -0.465% (inactive).

Turning to `CCn1nc(C)c2c1C(=O)NCC(c1ccc(O)cc1)=N2`, the “activity change, negative = cytotoxicity” value is -2.31% (inactive).

In the case of `O=C(O)c1ccccc1NCCc1ccccc1`, the “activity change, negative = cytotoxicity” value was 3.19% (inactive).

On to `O=C(CCCN1CCC(O)(c2ccc(Br)cc2)CC1)c1ccc(F)cc1`, for which the “activity change, negative = cytotoxicity” value is -19.6% (inactive).

As to `COc1ccccc1N=Nc1c(S(=O)(=O)O)cc2cc(S(=O)(=O)O)cc(NC(C)=O)c2c1O`, the “activity change, negative = cytotoxicity” value is 6.74% (inactive).

As for `CN(C)CCOC1=Cc2ccccc2Sc2ccc(Cl)cc21`, the “activity change, negative = cytotoxicity” value is -2.83% (inactive).

As for `CCCCCCCCCCCC(=O)[O][Sn]([CH2]CCC)([CH2]CCC)[O]C(=O)CCCCCCCCCCC`, the “activity change, negative = cytotoxicity” value is -22.8% (inactive).

As for `Cc1ccc(S(=O)(=O)NC2CCCCC2)cc1`, the “activity change, negative = cytotoxicity” value was -24.5% (inactive).

With `CCCOC(=O)c1ccc(C(=O)OCCC)nc1`, the “activity change, negative = cytotoxicity” value is 0.386% (inactive).

Turning to `CCOC(=O)N1CCC(n2c(=O)[nH]c3cc(Cl)ccc32)CC1`, the “activity change, negative = cytotoxicity” value is 2.86% (inactive).

Consider `CCc1nn(CCCN2CCN(c3cccc(Cl)c3)CC2)c(=O)n1CCOc1ccccc1`, for which the “activity change, negative = cytotoxicity” value was 6.71% (inactive).

For the compound `CCc1c2c(nc3ccc(OC(=O)N4CCC(N5CCCCC5)CC4)cc13)-c1cc3c(c(=O)n1C2)COC(=O)[C@]3(O)CC`, the “activity change, negative = cytotoxicity” value was 10% (inactive).

As to `Cc1cc(O)c2c(O)c3c(O)cccc3cc2c1`, the “activity change, negative = cytotoxicity” value was -4.4% (inactive).

Turning to `Cc1nccn1-c1ccc(Sc2cccc(C3(C(N)=O)CCOCC3)c2)cc1`, the “activity change, negative = cytotoxicity” value was 10.5% (inactive).

Turning to `O=C(NCCCN1CCOCC1)c1ccc(Cl)cc1`, the “activity change, negative = cytotoxicity” value was -0.225% (inactive).

`CC(=O)N(c1onc(C)c1C)S(=O)(=O)c1ccc(N)cc1`: the “activity change, negative = cytotoxicity” value is 1.41% (inactive).

In the case of `CC(C)(C)CC(C)(C)c1ccc(OCCO)cc1`, the “activity change, negative = cytotoxicity” value was -3.82% (inactive).

Regarding `O=C1OCCN1/N=C/c1ccc([N+](=O)[O-])o1`, the “activity change, negative = cytotoxicity” value is 15.2% (inactive).

For `CC(C)CCCC(=O)O`, the “activity change, negative = cytotoxicity” value is -8.45% (inactive).

`O=S(=O)(c1ccccc1)c1ccc(Cl)cc1`: the “activity change, negative = cytotoxicity” value was -7.51% (inactive).

For the compound `Cc1cc(S(=O)(=O)O)ccc1N=Nc1c(O)ccc2ccccc12`, the “activity change, negative = cytotoxicity” value was -0.513% (inactive).

Consider `CNC(=S)NC`, for which the “activity change, negative = cytotoxicity” value was -0.451% (inactive).

`CCCCCCCCCCCC[N+](C)(C)CC(=O)[O-]`: the “activity change, negative = cytotoxicity” value was -4.29% (inactive).

With `Oc1cc(O)c(Cl)cc1Cl`, the “activity change, negative = cytotoxicity” value was 8.05% [at 78.8 µM] (inactive).

For `NC(=O)Nc1ccc(Cl)cc1`, the “activity change, negative = cytotoxicity” value was 4.65% (inactive).

For `CC1(C)O[C@@H]2C[C@H]3[C@@H]4CCC5=CC(=O)C=C[C@]5(C)[C@H]4[C@@H](O)C[C@]3(C)[C@]2(C(=O)CO)O1`, the “activity change, negative = cytotoxicity” value was 1.03% (inactive).

In the case of `COCCOC(=O)C1=C(C)NC(C)=C(C(=O)OC/C=C/c2ccccc2)C1c1cccc([N+](=O)[O-])c1` (stereo not given), the “activity change, negative = cytotoxicity” value is 0.734% (inactive).

Take `CN1CCN(c2c(F)cc3c(=O)c(C(=O)O)cn4c3c2OCN4C)CC1`: the “activity change, negative = cytotoxicity” value is 3.5% [at 28.5 µM] (inactive).

`CCCCC(CC)COC(=O)COc1ccc(Cl)cc1C` (stereo not given): the “activity change, negative = cytotoxicity” value is 13.9% (inactive).

In the case of `O=C(CCCN1CCN(c2ccc(F)cc2)CC1)NC1c2ccccc2CSc2ccccc21` (stereo not given), the “activity change, negative = cytotoxicity” value was -0.814% (inactive).
